Shown are actives, neighbours in structure and some others; about 9.9% of the full set was active somewhere.
Tau ThT inhib = qHTS for Inhibitors of Tau Fibril Formation, Thioflavin T Binding. hit rate 2.1% among 270,000. Potency, µM (series often up to 57.4 µM), actives largely listed as inhibitors. AID 1460, 2008. recombinant tau K18 P301L, heparin-induced fibrillization, ThT fluorescence. Microtubule-associated protein tau (Homo sapiens), P10636; active = well fitted curve in the direction sought with a large enough effect; inconclusive = small, poorly fitted or top-dose-only effect, or another doubt; inactive = no such curve, though single readings can be large; an effect the other way counts as inactive or inconclusive; note: nearly all actives have a fitted effect of over 55% in size
Target sequence (P10636 561-689 P618L limits assumed): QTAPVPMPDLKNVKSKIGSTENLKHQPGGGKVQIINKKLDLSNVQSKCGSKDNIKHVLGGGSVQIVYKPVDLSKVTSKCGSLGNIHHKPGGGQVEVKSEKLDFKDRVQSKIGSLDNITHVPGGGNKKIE
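In this qHTS, human K18 P301L tau is incubated with compound and heparin for 6 hr at 37 C, and Thioflavin T fluorescence then reports fibril load.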
HPGD inh = qHTS Assay for Inhibitors of HPGD (15-Hydroxyprostaglandin Dehydrogenase); hit rate 4.3% among 150,000; 15-hydroxyprostaglandin dehydrogenase [NAD(+)] (Homo sapiens), P15428; AID 894, 2007; Potency, µM, hits mostly inhibitors; purified HPGD, NADH fluorescence kinetic, PGE2 substrate
Target sequence (P15428 whole entry, looked up): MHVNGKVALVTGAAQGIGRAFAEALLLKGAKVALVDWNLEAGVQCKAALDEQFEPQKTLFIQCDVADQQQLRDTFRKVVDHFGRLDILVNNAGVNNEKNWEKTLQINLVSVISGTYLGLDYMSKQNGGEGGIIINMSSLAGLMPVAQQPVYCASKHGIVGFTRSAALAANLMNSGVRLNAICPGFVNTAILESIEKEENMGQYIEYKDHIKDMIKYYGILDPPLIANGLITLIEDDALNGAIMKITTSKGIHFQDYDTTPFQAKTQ
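20 nM HPGD preincubated 15 min at room temperature with compound in 50 mM Tris-HCl pH 8, 0.01% Tween 20. Started with 1 mM NAD+ and 30 uM prostaglandin E2; NADH fluorescence (360/450 nm) read 5 times over 30-s intervals, last minus first.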
ALDH1A1 block = qHTS Assay for Inhibitors of Aldehyde Dehydrogenase 1 (ALDH1A1) | Aldehyde dehydrogenase 1A1 (Homo sapiens), P00352 | Purified ALDH1A1, NADH fluorescence, propionaldehyde substrate | Potency, µM (doses to about 75.3 µM), hits mostly inhibitors | hit rate 7.3% among 220,000 | AID 1030, 2008
Tau fluor counter = Counterscreen qHTS for Inhibitors of Tau Fibril Formation, Fluorescence Polarization; tau K18 P301L Alexa594 fluorescence, heparin fibrillization; Potency, µM (highest dose often 57.7 µM); hit rate 0.93% among 280,000; active = well fitted curve in the direction sought with a large enough effect; inconclusive = small, poorly fitted or top-dose-only effect, or another doubt; inactive = no such curve, though single readings can be large; an effect the other way counts as inactive or inconclusive; note: nearly all actives have a fitted effect of over 55% in size
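Human tau K18 P301L (15 uM unlabeled, 0.24 uM Alexa 594-labeled) in 100 mM sodium acetate pH 7 with 20 uM heparin, 6 hr at 37 C. ThT 30 uM added, 1 hr ambient; Alexa 594 FP and total fluorescence read at 555/632 nm.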
KDM4E inh = qHTS Assay for Inhibitors of Human Jumonji Domain Containing 2E (JMJD2E) | Lysine-specific demethylase 4E (Homo sapiens), B2RXH2 | JMJD2E catalytic domain, FDH-coupled NADH fluorescence (FDH is formaldehyde dehydrogenase) | Potency, µM (highest dose often 57.1 µM), usual class: inhibitors | hit rate 1.6% among 230,000 | AID 2147, 2009; note: nearly all actives have a fitted effect of over 50% in size
Target sequence (B2RXH2 1-337 limits assumed): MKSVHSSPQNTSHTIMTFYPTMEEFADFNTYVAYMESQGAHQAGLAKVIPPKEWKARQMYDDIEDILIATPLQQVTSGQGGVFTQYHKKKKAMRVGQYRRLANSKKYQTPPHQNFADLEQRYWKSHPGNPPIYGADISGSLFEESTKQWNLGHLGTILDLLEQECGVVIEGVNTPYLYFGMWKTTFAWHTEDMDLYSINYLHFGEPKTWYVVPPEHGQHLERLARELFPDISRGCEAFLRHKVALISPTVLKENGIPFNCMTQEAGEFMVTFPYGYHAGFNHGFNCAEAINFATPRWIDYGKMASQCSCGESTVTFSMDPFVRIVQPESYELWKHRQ
Tau FP inhib = qHTS for Inhibitors of Tau Fibril Formation, Fluorescence Polarization; Microtubule-associated protein tau (Homo sapiens), P10636; K18 P301L tau heparin fibrillization, Alexa594 FP, 6 h; Potency, µM (top dose mostly 57.7 µM), actives largely listed as inhibitors; hit rate 0.39% among 280,000; AID 1468, 2008; active = well fitted curve in the direction sought with a large enough effect; inconclusive = small, poorly fitted or top-dose-only effect, or another doubt; inactive = no such curve, though single readings can be large; an effect the other way counts as inactive or inconclusive; note: nearly all actives have a fitted effect of over 55% in size
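Read-out: fluorescence polarization of Alexa 594-labeled tau (0.24 uM), 555 nm excitation, 632 nm emission. Mixtures held 15 uM unlabeled K18 P301L, compound and 20 uM heparin, pH 7 acetate buffer, incubated 6 hr at 37 C.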
A number is an active result; n = inactive; u = inconclusive; x = no result given; [ ] = another dose, or the depositor's remark. Unless noted, calls come from the whole dose curve; as a rule, active = well fitted inhibition curve with a large enough effect (not every such curve was filed as active); inconclusive = small, poorly fitted or top-dose-only effect, or another doubt; inactive = no such curve, though single readings can be large or run the other way.

SMILES	Tau ThT inhib	HPGD inh	ALDH1A1 block	Tau fluor counter	KDM4E inh	Tau FP inhib
CC(=O)N1CCCc2cc(S(=O)(=O)NC(C(=O)NC3CCCCC3)C(C)C)ccc21 (stereo unspecified)	n	n	7.1µM	n	n	n
NC(=O)c1ccc(N=Nc2c(-c3ccccc3)[nH]n(-c3ccccc3)c2=O)cc1	u	x	n	u	n	n
COc1ccc(OC)c(NCc2cccn2-c2nnc(N3CCCCC3)s2)c1	u	x	x	n	x	n
COc1cccc2c1C(=O)c1c(O)c3c(c(O)c1C2=O)C[C@@](O)(C(=O)CO)C[C@@H]3OC1C[C@@H](N)[C@H](O)[C@H](C)O1 (stereo partly specified)	5.01µM	n	n	n	x	25.1µM
CCOC(=O)N1CCN(S(=O)(=O)/C=C/c2ccccc2)CC1	n	n	n	n	n	n
CC1CCCCN1c1nc2nonc2nc1N1CCCCC1C (stereo unspecified)	n	n	2.24µM	n	n	n
Nc1ccc(Sc2nnnn2-c2ccccc2)c(Cl)c1	n	n	22µM	n	n	n
NS(=O)(=O)c1ccc(NC(=O)c2csnn2)cc1	u	x	x	n	x	n
CC(C)CN1CC[C@@]2(CCCN(C(=O)c3csnn3)C2)C1	x	n	n	x	x	x
CC(C)N1CCc2c(sc(NC(=O)c3cc4cc([N+](=O)[O-])ccc4s3)c2C(N)=O)C1	4µM	x	u	u	n	n
Cc1cc2oc(=O)cc(-c3ccccc3)c2c(C)c1-c1ccc(C#N)cc1	n	n	12.6µM	n	x	n
CC1CCCCN1S(=O)(=O)c1ccc(NC(=O)c2cccc(-n3cnnn3)c2)cc1 (stereo unspecified)	n	22µM	25µM	18µM[quencher]	n	u
c1cncc(CNc2ccnc(-c3cccnc3)n2)c1	x	x	n	x	x	x
O=C(CSc1nnnn1C1CCCCC1)NCc1ccco1	n	n	u	n	n	n
Cc1cc(N/N=C/c2c(O)ccc3ccccc23)nc(-c2ccccc2O)n1	n	n	n	n	14µM	n
CC(C)(C)c1ccc(S(=O)(=O)NCc2nc3cccnc3n2Cc2ccccc2Cl)cc1	n	x	x	n	x	n
C[C@H]1C(c2cccc(Cl)c2)=NN(c2ccccc2)[C@@H]1CO	u	u	u	16µM[quencher]	x	n
CC(C)(C)OC(=O)N1CCC(c2c(C(=O)N3CCN(C(=O)c4ccco4)CC3)cnn2-c2cccc(F)c2)CC1	n	x	x	n	x	n
COc1cc([N+](=O)[O-])cc(/C=N/NC(=O)CC#N)c1O	u	x	14µM	n	u	u
O=C1CC(c2ccccc2)CCc2sccc2N1 (stereo unspecified)	n	25µM	n	n	n	n
C=C(C#N)C(=O)OCC	x	n	8.91µM	x	x	x
CCOc1cc(/C=C2\C(=O)N(Cc3ccc(C)cc3)C(C)=C2C(=O)OC)ccc1O	25µM	u	u	u	n	u
COc1ccc(C)cc1NC(=O)C(=O)NCCc1csc(-c2ccc(C)cc2)n1	n	x	x	n	x	n
COC(=O)C(O)(CC(=O)Nc1cc(Cl)ccc1Cl)C(F)(F)F (stereo unspecified)	n	n	n	n	n	n
O=C(CSc1nc2ccccc2nc1SCC(=O)N1CCCCC1)N1CCCCC1	n	2.5µM	n	n	n	n
SMILES	Tau ThT inhib	HPGD inh	ALDH1A1 block	Tau fluor counter	KDM4E inh	Tau FP inhib
OC[C@@H]1[C@@H](c2ccc(Cl)cc2)C(c2cccc(Cl)c2)=NN1c1ccccc1	u	u	u	11µM[quencher]	x	u
COc1cccc(OC)c1NC(=O)CN1CCC(NC(=O)c2cccc(F)c2)CC1	n	n	39.8µM	n	n	n
COc1ccc(N2C(=O)CC(SCc3ccc(Cl)cc3)C2=O)cc1 (stereo unspecified)	x	x	x	n	n	n
CN(C)c1ccc(C(=O)n2nnc3ccccc32)cc1	u	n	u	u	u	n
COc1ccc(CNC(=O)c2sc3nc4n(c(=O)c3c2C)CCCCC4)cc1	n	x	x	n	x	n
O=C(CC(c1cccs1)N1Cc2ccccc2C1=O)Nc1ccccc1F (stereo unspecified)	n	x	x	n	x	n
CC(=O)Nc1ccc(OC(=O)c2ccc(Br)c([N+](=O)[O-])c2)cc1	25µM	x	n	u	n	u
Cc1cccc(NC(=O)CN2C(=O)S/C(=C\c3ccc(O)c([N+](=O)[O-])c3)C2=O)c1	6.31µM	x	u	u	n	n
CCOc1cccc(N2C(=O)CC(NNC(=O)c3ccc(Br)o3)C2=O)c1 (stereo unspecified)	n	x	11.2µM	n	n	n
COc1ccccc1CNC(=O)c1cccc(C)c1[N+](=O)[O-]	n	18µM	n	n	n	n
Cc1nn(-c2cccc3cccnc23)c(=O)c2ccccc12	n	n	n	n	n	n
O=S1(=O)N=C(Oc2cccc3ccccc23)c2ccccc21	u	n	u	n	u	n
Cn1c(=O)c2c(nc(/C=C/c3cccc(Cl)c3)n2C)n(C)c1=O	n	u	u	n	u	n
COC/C=C/C1=CC2=CC(=O)C(C)(OC(=O)CCc3ccccc3)C(=O)C2=CO1 (stereo unspecified)	n	n	n	n	n	n
CCOC(=O)C[n+]1c(C)sc2ccc(OC)cc21	28µM	20µM	6.3µM	n	n	u
COCCN=C1Sc2nc3ccc(C)cc3cc2CN1Cc1cccs1	u	x	n	n	n	n
COC(=O)C(NC(C)=O)(Nc1ccc(Br)cn1)C(F)(F)F (stereo unspecified)	n	n	7.1µM	n	n	n
Cc1cc(C)c2nc(NNC(=O)c3ccc(S(=O)(=O)N4CCc5ccccc5C4)cc3)sc2c1	n	n	u	u	n	n
Cc1cc(C)n2[nH]c(=O)c(N=Nc3ccc(S(N)(=O)=O)cc3)c2n1	u	x	n	n	u	n
CCOc1ccc(S(=O)(=O)N(C(=O)c2ccco2)c2cc3sc(=O)oc3c3ccccc23)cc1	14µM	n	u	n	16µM	28µM
CC1(C)Cc2c(C#N)c(N)sc(=S)c2CS1	17.8µM	n	7.08µM	u	u	n
COC(=O)c1ccc([C@@H]2C[C@H]3CN(Cc4cccnc4)C(=O)[C@]34CCCN24)cc1	u	x	n	n	n	n
COc1ccccc1N1CCN(/N=C/c2cc([N+](=O)[O-])ccc2Cl)CC1	n	x	22.4µM	n	n	n
COc1ccccc1OCCCCNCCO	n	n	n	n	n	n
COc1cc(C(=O)N2CCc3c([nH]c4ccccc34)C2c2ccc(C)cc2)cc(OC)c1OC (stereo unspecified)	n	x	x	n	x	n
Cc1ccc2[nH]c(=O)c(C(c3nnnn3C3CCCC3)N3CCCc4ccccc43)cc2c1 (stereo unspecified)	u	n	14µM	n	u	n

Source: PubChem BioAssay (National Center for Advancing Translational Sciences (NCATS))
